# Measured values from PubChem BioAssay.
# Legend:
# [1] = test system: Human papillomavirus type 1a protein E7 (residues 44-93); experiment: HPV1a E7 fragment binders on microarrays, primary screen, biochemical, small-molecule microarray, residues 44-93, 635 nm fluorescence (AID 1108); conditions: small-molecule microarray binding, fluorescence 635 nm; higher = more signal;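 also: E7 fragment applied at 1 µg/mL in TBST for 1 h at 4 C; score combines spot fluorescence with its signal to noise ratio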
# [2] = modulators of HCV replicon luciferase signal, primary screen, HCV replication inhibitor project, Huh7 cells, luciferase reporter (AID 1109); conditions: 48 h, higher = more signal;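 also: huh7 hepatoma cells harbouring a luciferase neomycin HCV replicon reporter; luciferase luminescence as measure of HCV replicon replication; test concentration not given here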
# [3] = molecular target: Left-right determination factor 2 (Homo sapiens) (UniProt O00292); experiment: LEFTY2 binders on small-molecule microarrays, primary screen, biochemical, small-molecule microarray, 635 nm fluorescence scan (AID 1110); conditions: LEFTY2 binding, higher = more signal
# [4] = molecular target: Calmodulin-1 (Homo sapiens) (UniProt P0DP23); experiment: CALM1 binders on microarrays, EGTA buffer, profiling panel, biochemical, small-molecule microarray, Cy5-labelled CALM1 (AID 1111); conditions: Cy5-CALM1 binding fluorescence, higher = more signal;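 also: labelled calmodulin applied in Tris saline Tween buffer holding calcium plus EGTA and DTT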
# [5] = molecular target: Calmodulin-1 (Homo sapiens) (UniProt P0DP23); experiment: calcium-bound CALM1 binders on microarrays, profiling panel, artefact control for SMM control-protein annotation, biochemical, small-molecule microarray, Cy5-labelled CALM1, plus calcium (AID 1112); conditions: Cy5-CALM1 binding fluorescence, higher = more signal;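 also: score merges spot fluorescence with signal to noise from triplicate slides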
# [6] = small-molecule microarray binders of probe aWnt5a, primary screen, biochemical, biotinylated probe, 635/667 nm fluorescence (AID 1113); conditions: higher = more signal;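 also: score merges 667 nm fluorescence intensity with signal-to-noise per printed feature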
# [7] = small-molecule microarray binders of probe aShh, primary screen, biochemical, biotinylated probe, 635/667 nm fluorescence (AID 1114); conditions: higher = more signal;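 also: probe is biotin-labelled aShh protein from a stem cell growth factor screen; measures binding of labelled protein to compounds printed on the slide; score merges feature fluorescence at 667 nm with signal-to-noise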
# [8] = small-molecule microarray binders of probe aNog, primary screen, biochemical, biotinylated probe, 635/667 nm fluorescence (AID 1115); conditions: higher = more signal;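 also: probe is biotinylated aNog protein used at 0.15 µg/mL for 1 h at 4 C; z-score combines 667 nm fluorescence of each spot with its signal to noise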
# [9] = molecular target: Torsin-1A-interacting protein 1 (Homo sapiens) (UniProt Q5JTV8); experiment: LAP1 binders from COS7 cell lysate, primary screen, small-molecule microarray, 635/667 nm fluorescence (AID 1116); conditions: COS7-hLAP1 lysate binding, 635 nm fluorescence, higher = more signal
# [10] = molecular target: Alpha-bungarotoxin (Bungarus multicinctus) (UniProt P60615); experiment: alpha-bungarotoxin binders on microarray, profiling panel, artefact control for SMM control protein annotation, biochemical, small-molecule microarray, Alexa647 label, 635/667 nm fluorescence (AID 1117); conditions: alpha-BTX-A647 binding fluorescence, higher = more signal
# Chain of Alpha-bungarotoxin (Bungarus multicinctus) (P60615 whole entry, looked up): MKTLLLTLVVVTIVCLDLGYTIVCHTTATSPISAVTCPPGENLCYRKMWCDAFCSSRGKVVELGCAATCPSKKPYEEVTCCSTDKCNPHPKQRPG
# Chain of Left-right determination factor 2 (Homo sapiens) (O00292 whole entry, looked up): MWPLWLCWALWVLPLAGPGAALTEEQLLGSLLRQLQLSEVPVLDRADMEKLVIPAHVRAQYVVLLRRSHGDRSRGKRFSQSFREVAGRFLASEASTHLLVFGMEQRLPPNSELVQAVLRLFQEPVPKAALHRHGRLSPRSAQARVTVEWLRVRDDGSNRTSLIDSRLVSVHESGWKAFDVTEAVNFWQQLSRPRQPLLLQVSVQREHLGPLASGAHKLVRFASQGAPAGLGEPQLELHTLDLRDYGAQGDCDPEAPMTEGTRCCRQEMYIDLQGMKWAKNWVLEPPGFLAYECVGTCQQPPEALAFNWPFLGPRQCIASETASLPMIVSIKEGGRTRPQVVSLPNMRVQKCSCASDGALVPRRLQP
# Chain of Torsin-1A-interacting protein 1 (Homo sapiens) (Q5JTV8 whole entry, looked up): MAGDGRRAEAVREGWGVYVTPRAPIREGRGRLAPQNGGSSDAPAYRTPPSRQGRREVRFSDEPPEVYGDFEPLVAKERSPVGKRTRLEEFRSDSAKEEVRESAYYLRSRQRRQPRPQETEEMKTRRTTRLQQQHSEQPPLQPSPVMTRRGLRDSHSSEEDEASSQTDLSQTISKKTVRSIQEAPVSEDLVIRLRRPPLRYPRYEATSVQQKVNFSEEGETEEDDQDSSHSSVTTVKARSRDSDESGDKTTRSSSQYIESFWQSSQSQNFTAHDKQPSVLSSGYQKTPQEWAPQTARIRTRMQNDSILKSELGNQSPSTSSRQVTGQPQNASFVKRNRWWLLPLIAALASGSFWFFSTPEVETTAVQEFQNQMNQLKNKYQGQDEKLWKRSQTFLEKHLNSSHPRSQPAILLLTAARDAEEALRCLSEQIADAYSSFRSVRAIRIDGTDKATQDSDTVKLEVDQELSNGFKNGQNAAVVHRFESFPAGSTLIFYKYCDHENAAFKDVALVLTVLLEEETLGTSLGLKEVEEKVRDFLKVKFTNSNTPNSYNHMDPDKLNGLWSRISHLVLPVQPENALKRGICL
smiles,measurement,setting,value
Cc1c(NC(=O)/C(C#N)=C/C=C/c2ccc([N+](=O)[O-])cc2)c(=O)n(-c2ccccc2)n1C,composite z-score,[1],0.572
same,z-score,[2],-1.71
same,composite z-score,[3],0.328
same,composite z-score,[4],1.97
same,composite z-score,[5],0.72
same,composite z-score,[6],-0.0792
same,composite z-score,[7],-0.0769
same,composite z-score,[8],0.457
same,composite z-score,[9],1.37
same,composite z-score,[10],1.13
COc1cccc(C)c1NC(=O)O[C@H]1[C@H](OC(=O)Nc2ccccc2)[C@@H](OC(=O)Nc2ccccc2)[C@@H](OC)O[C@@H]1CO,composite z-score,[1],1.52
same,z-score,[2],-2.72
same,composite z-score,[3],0.508
same,composite z-score,[4],1.13
same,composite z-score,[5],-0.271
same,composite z-score,[6],0.0321
same,composite z-score,[7],0.157
same,composite z-score,[8],0.0023
same,composite z-score,[9],2.17
same,composite z-score,[10],1.31
COCCOC(=O)N1C(=O)[C@@]2(c3cc(C#CC4(O)CCCCCC4)ccc31)[C@H](C(N)=O)[C@H]1C(=O)O[C@H](c3ccccc3)[C@H](c3ccccc3)N1[C@@H]2c1ccc(OCCO)cc1,composite z-score,[1],0.688
same,z-score,[2],-2.61
same,composite z-score,[3],0.73
same,composite z-score,[4],1.49
same,composite z-score,[5],0.527
same,composite z-score,[6],-0.0364
same,composite z-score,[7],0.407
same,composite z-score,[8],0.176
same,composite z-score,[9],0.883
same,composite z-score,[10],1.61
C=C(C(=O)CC[C@@H](OC(=O)c1cccnc1)c1cccc(OCCO)c1)C(C)C,composite z-score,[1],-0.501
same,z-score,[2],-2.12
same,composite z-score,[3],0.415
same,composite z-score,[4],-0.323
same,composite z-score,[5],-1.4
same,composite z-score,[6],-0.0405
same,composite z-score,[7],-0.123
same,composite z-score,[8],-0.0784
same,composite z-score,[9],0.534
same,composite z-score,[10],0.316
COCCCNC(=O)[C@@]1(CCC(=O)OC(C)(C)C)N=C(c2ccc(OCCCO)cc2)O[C@H]1c1ccccc1,composite z-score,[1],1.37
same,z-score,[2],-0.618
same,composite z-score,[3],-0.926
same,composite z-score,[4],1.1
same,composite z-score,[5],0.783
same,composite z-score,[6],-0.0566
same,composite z-score,[7],0.123
same,composite z-score,[8],1.83
same,composite z-score,[9],1.49
same,composite z-score,[10],1.32
COC(=O)C(CC#Cc1ccc2c(c1)[C@]1(C(=O)N2)[C@H](c2ccccc2OCCO)N2[C@H](c3ccccc3)[C@H](c3ccccc3)OC(=O)[C@H]2[C@@H]1C(=O)N1CCN(c2ncccn2)CC1)C(=O)OC,composite z-score,[1],1.37
same,z-score,[2],-2.63
same,composite z-score,[3],0.595
same,composite z-score,[4],0.999
same,composite z-score,[5],-0.154
same,composite z-score,[6],-0.152
same,composite z-score,[7],0.178
same,composite z-score,[8],-0.158
same,composite z-score,[9],0.664
same,composite z-score,[10],0.876
O=C1NC(=O)C2C1C=CC(C(O)C1CCCCC1)N2Nc1ccccn1 (stereo not given),composite z-score,[1],0.657
same,z-score,[2],-0.442
same,composite z-score,[3],0.372
same,composite z-score,[4],0.5
same,composite z-score,[5],0.469
same,composite z-score,[6],-0.0478
same,composite z-score,[7],0.321
same,composite z-score,[8],0.69
same,composite z-score,[9],-0.26
same,composite z-score,[10],0.353
COC(=O)[C@@]1(Cc2ccc(F)cc2)[C@H]2c3cc(C(=O)N(C)C)n(Cc4ccsc4Br)c3C[C@H]2CN1C(=O)c1ccccc1,composite z-score,[1],-0.468
same,z-score,[2],-0.787
same,composite z-score,[3],0.648
same,composite z-score,[4],2.16
same,composite z-score,[5],0.981
same,composite z-score,[6],1.37
same,composite z-score,[7],2.15
same,composite z-score,[8],-0.0209
same,composite z-score,[9],1.53
same,composite z-score,[10],0.427
